# Sampled rows, rich in hits. Any-hit rate of the full collection: about 1.5%.
# dFosB activator = mouse delta FosB homodimer activation; activation, % at 25 µM; P13346; actives 0.99% (n = 340,000); purified delta FosB, TAMRA-CDK5 oligo fluorescence polarization; percent of positive-control signal above neutral wells;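 active = mean activation above about 17%, with every replicate also reaching it, limit read from the data, passing the limit was not always enough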
# F508del corr = CFTR F508del correction in bronchial cells | actives 0.36% (n = 350,000) | CFBE cells, YFP halide quenching; stimulated with forskolin plus potentiator P3; % fluorescence drop versus neutral controls | activity (quench increase), % at 7.58 µM;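 active = mean added fluorescence quench of at least 8% versus neutral control, with both replicates also reaching 8%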;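 note: cells transiently co-express mutant CFTR-F508del with the halide-sensitive YFP; corrector assay measuring rescue of mutant channel to the surface after 24 h compound exposure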
# Glyco luc inh = blocks N-linked glycosylation in D54 reporter cells; D54 ERlucT glycosylation luciferase reporter, 24 h; percent of 100 nM tunicamycin response; reporter increase, % at 12.5 µM; actives 0.23% (n = 360,000); AID 588692;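 active = mean luciferase reporter signal, scaled so untreated is 0 and the glycosylation-blocking control 100, at or above a set limit in every replicate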;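 note: luciferase carries N-glycosylation sites so blocking glycosylation raises the light; 0% = median of neutral control wells and 100% = median of 100 nM tunicamycin wells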
# RAD52 anneal inh = RAD52 (human) annealing inhibition; P43351; recombinant RAD52 DNA annealing, FRET fluorescence; inhibition, % at 18.7 µM; actives 0.46% (n = 360,000);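 active = every replicate showing at least 50% inhibition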
# Target sequence (P43351 whole entry, looked up): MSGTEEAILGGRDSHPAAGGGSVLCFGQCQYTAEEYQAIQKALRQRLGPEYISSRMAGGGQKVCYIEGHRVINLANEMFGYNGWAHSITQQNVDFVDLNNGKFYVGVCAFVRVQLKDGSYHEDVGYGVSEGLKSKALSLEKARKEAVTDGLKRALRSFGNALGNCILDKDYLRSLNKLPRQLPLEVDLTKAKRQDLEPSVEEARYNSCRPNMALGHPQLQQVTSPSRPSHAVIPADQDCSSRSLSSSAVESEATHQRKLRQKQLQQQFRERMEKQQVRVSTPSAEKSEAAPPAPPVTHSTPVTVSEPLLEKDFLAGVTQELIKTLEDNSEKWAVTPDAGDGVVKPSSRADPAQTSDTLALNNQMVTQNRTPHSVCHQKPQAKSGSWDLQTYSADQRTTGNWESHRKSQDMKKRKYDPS
# PvdQ inh = P. aeruginosa PvdQ acylase inhibition | purified PvdQ acylase, fluorescence plate reader | inhibition, % at 10 µM | actives 0.063% (n = 340,000); in the data active = inhibition above about 30%, passing the limit was not always enough;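 note: 0% = vehicle neutral wells and 100% = reference inhibitor wells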
# RAD54 inh = RAD54 (human) branch migration inhibition. RAD54 Holliday junction branch migration, FAM/BHQ fluorescence. actives 0.14% (n = 360,000). inhibition, % at 10.4 µM. AID 602329. Q92698;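 active = mean normalized replicate activity at least 40 and at least half of replicates scoring 40 or more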;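 note: 0% = median of neutral control wells and 100% = median of positive control wells; inhibitors cause a drop in the FAM fluorescence signal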
# * hit, by the source's call; i = inactive; ? = inconclusive; nt = no result given.
SMILES,dFosB activator,F508del corr,Glyco luc inh,RAD52 anneal inh,PvdQ inh,RAD54 inh
N=c1c(S(=O)(=O)c2ccc(Cl)cc2)cc2c(=O)n3ccccc3nc2n1CCc1ccccc1,?,-1,50*,-68,-10,-21
O=C(N/N=C/c1ccc(O)cc1)c1cc(-c2ccccc2)nc2ccccc12,29*,-3,-6,-13,10,3
O=S(=O)(c1cccs1)N1CCCCN2[C@H](CO)[C@H](c3ccc(C4=CCCCC4)cc3)[C@H]2C1,nt,-1,nt,57*,nt,-3
C[C@@H]1CCCCO[C@H](CN(C)C(=O)c2ccccc2)[C@H](C)CN([C@@H](C)CO)C(=O)c2cc(NS(=O)(=O)c3cn(C)cn3)ccc2O1,nt,3,nt,-7,nt,2
CCOc1ccc(-c2cc(C(=O)N3CCN(c4ccccn4)CC3)c3ccccc3n2)cc1,-12,12*,9,-6,-4,0
O=C(COc1ccccc1)Nc1ccc(NC(=O)c2ccco2)cc1,1,-5,0,-11,-1,nt
Clc1ccc2c(N/N=C/c3ccc(Br)cc3)ccnc2c1,34*,nt,-6,-8,-7,-8
C[C@@H]1CCCCO[C@@H](CN(C)Cc2ccncc2)[C@H](C)CN([C@H](C)CO)C(=O)c2cc(NC(=O)Nc3ccc(C(F)(F)F)cc3)ccc2O1,nt,2,nt,49,nt,5
C[C@@H](NC(=O)C[C@H]1CC[C@H]2[C@@H](COC[C@H](O)CN2C(=O)Nc2cc(Cl)cc(Cl)c2)O1)c1ccccc1,nt,0,nt,10,nt,-9
COc1ccc2c3c(n(C)c2c1)[C@@H](CO)N(C(=O)CC1CC1)CC31CCN(C(=O)C2CCC2)CC1,nt,1,nt,nt,nt,nt
CO[C@H]1CN(C)C(=O)c2cc(NS(=O)(=O)c3ccc(Oc4ccccc4)cc3)ccc2OC[C@@H](C)NC[C@@H]1C,nt,-1,nt,15,nt,-2
COc1ccc(-c2ccc3c(c2)[C@@H]2[C@@H](CCN2S(=O)(=O)c2ccc(F)cc2)[C@@H](CO)N3C)cc1,nt,5,nt,90*,nt,nt
O=C(O)CCCCCCCCc1cn(Cc2ccc(C(=O)c3ccccc3)cc2)nn1,-3,14*,17,-8,12,-5
COC(=O)c1ccc(/C=C/c2c(-c3ccc(OC)cc3)oc3ccc(N4CCOCC4)cc23)cc1,-4,9.6*,-4,-17,-5,9
COc1ccc(-c2ccnc3nc(-n4cccc4)nn23)cc1,9,nt,1,nt,-14,nt
O=[N+]([O-])c1ccc(/C=N/Nc2nc(-c3ccccc3)c3cc(Br)ccc3n2)o1,23*,nt,4,nt,-5,-5
O=C(C[C@H]1CC[C@H]2[C@@H](COC[C@H](O)CN2Cc2cccc(C(F)(F)F)c2)O1)NCc1ccc(Cl)cc1,nt,-1,nt,5,nt,-4
Cc1ccc2c(c1)N(C)/C(=C/c1cccc[n+]1C)S2,18*,1,25,36,-4,34
CNC(=O)C[C@H]1CC[C@H]2[C@@H](COC[C@H](O)CN2C(=O)Nc2cccc(OC)c2)O1,nt,2,nt,9,nt,1
CCCC(=O)NC(NC(=S)Nc1ccc(S(N)(=O)=O)cc1)C(Cl)(Cl)Cl (stereo unspecified),-10,nt,0,nt,-9,nt
COCC(C)n1c(SCC(=O)N2CC(=O)Nc3ccccc32)nc2ccccc2c1=O (stereo unspecified),-5,15*,-2,-62,-14,5
CC1CCN(C(=O)C2COc3ccccc3O2)CC1 (stereo unspecified),-1,16*,0,-2,-15,-7
C[C@@H]1CN([C@@H](C)CO)S(=O)(=O)c2ccc(C#Cc3ccccc3)cc2O[C@@H]1CN(C)S(=O)(=O)c1cn(C)cn1,nt,4,nt,-14,nt,-24
COc1cc2cc(OC(C)=O)c3cc4c(cc3c2c(OC)c1OC)OCO4,nt,-1,nt,-43,nt,nt
COc1ccc(CN(C)C[C@H]2OCCCC[C@H](C)Oc3ccc(NS(=O)(=O)c4ccc(F)cc4)cc3C(=O)N([C@H](C)CO)C[C@@H]2C)cc1,nt,2,nt,39,nt,-1
SMILES,dFosB activator,F508del corr,Glyco luc inh,RAD52 anneal inh,PvdQ inh,RAD54 inh
CO[C@@H]1CN(C)C(=O)c2ccc(NS(=O)(=O)c3ccc(C)cc3)cc2OC[C@H](C)N(C(=O)NC(C)C)C[C@H]1C,nt,0,nt,nt,nt,nt
C#CC[N+](C)(C)CCCCCCCCC,-5,nt,30*,-3,-5,nt
O=C(c1ccc(F)cc1)N1C[C@@H]2N[C@H](C1)C2c1ccc(-c2ccccc2F)cc1 (stereo partly specified),nt,-5,nt,nt,nt,nt
CC(C)NC(=O)N(C)C[C@@H]1Oc2ncc(-c3ccccc3F)cc2C(=O)N([C@H](C)CO)C[C@@H]1C,nt,-2,nt,-8,nt,-6
N#CC(Sc1ccccn1)c1ccc(Cl)cc1 (stereo unspecified),-2,-1,0,-4,48*,nt
N#Cc1cc([N+](=O)[O-])ccc1Oc1cccc(/C=N/NC(=O)c2cccc(Cl)c2)c1,8,nt,1,nt,63*,5
C[C@@H]1CN([C@@H](C)CO)C(=O)c2cc(NC(=O)Nc3ccc(C(F)(F)F)cc3)ccc2O[C@@H](C)CCCCO[C@H]1CN(C)Cc1ccncc1,nt,2,nt,27,nt,-10
C[C@@H]1CN([C@@H](C)CO)C(=O)c2cc(NC(=O)CCCN(C)C)ccc2O[C@@H](C)CCCCO[C@@H]1CN(C)S(C)(=O)=O,nt,1,nt,3,nt,-5
CCOC(=O)N1CCc2cc(OC)c(OC)c3c2c1cc1cc(OC)c(OC)cc13,-30,2,26*,24,-17,nt
CCN1/C(=C/c2ccc3ccccc3[n+]2CC)C=Cc2ccccc21,-207,nt,85*,nt,2,71*
O=C([C@@H]1[C@@H](CO)[C@@H]2Cn3c(cccc3=O)[C@@H]2N1CC1CCCC1)N1CCOCC1,nt,-2,nt,-27,nt,13
C[C@@H]1CN([C@H](C)CO)C(=O)c2cc(/C=C/c3ccccc3)cnc2O[C@H]1CN(C)C(=O)c1cnccn1,nt,0,nt,-12,nt,-2
COc1ccc(NC(=O)Cn2cc(C(C)=O)c3ccccc32)cc1,-3,2,2,-2,6,5
C#C[C@]1(O)CC[C@H]2[C@@H]3CCc4cc(OC5CCCC5)ccc4[C@H]3CC[C@@]21C,2,8.7*,-5,3,13,-27
CCNC(=O)[C@@H]1[C@@H](CO)[C@@H]2Cn3c(ccc(-c4ccccc4F)c3=O)[C@H]1N2C(=O)CC,nt,2,nt,101*,nt,2
COc1cccc(NC(=O)N2CC(=O)N3[C@H](CO)[C@@H](c4ccc(C#CCC5CCCC5)cc4)[C@H]3C2)c1,nt,1,nt,-3,nt,nt
C[C@H](CO)N1C[C@H](C)[C@@H](CN(C)Cc2ccccc2)Oc2ccc(NC(=O)Nc3ccc(C(F)(F)F)cc3)cc2CC1=O,nt,0,nt,54*,nt,-4
CCCNC(=O)Nc1ccc2c(c1)C(=O)N(C)C[C@H](OC)[C@H](C)CN(Cc1cncnc1)[C@@H](C)CO2,nt,2,nt,4,nt,5
COc1ccc2c(c1)N(C)/C(=C/c1cccc[n+]1C)S2,9,2,8,24,-10,51*
O=C(C[C@H]1CC[C@@H]2[C@H](COC[C@@H](O)CN2S(=O)(=O)c2ccccc2)O1)Nc1ccc(-c2ccccc2)cc1,nt,8.3*,nt,3,nt,-11
